{
  "source": "PubChem BioAssay (NCATS)",
  "key": {"[1]": {"test": "P-glycoprotein substrates identified in KB-3-1 adenocarcinoma cell line, qHTS therapeutic library screen (AID 1346986); also: nearly all actives have a fitted effect of over 60% in size", "outline": "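Viability by CellTiter-Glo after 72 h compound exposure at 37 degree C, 5% CO2. Cytotoxic call: curve class -1.1 to -2.4, maximum response >50%, AC50 < 10 uM, compared across KB-3-1 and P-gp-overexpressing KB-8-5-11.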"}, "[2]": {"test": "P-glycoprotein substrates identified in KB-8-5-11 adenocarcinoma cell line, qHTS therapeutic library screen (AID 1346987); also: nearly all actives have a fitted effect of over 65% in size; as to activity change, negative = cytotoxicity: series mostly up to about 44 µM", "outline": "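Human cervical adenocarcinoma KB-8-5-11 cells, selected in colchicine to over-express P-gp and assayed without it, were exposed for 72 h to titrated compounds. An ATP-based luminescent viability signal gave AC50.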"}, "[3]": {"test_system": "Zika virus NS2B-NS3 protease (unlinked complex)", "test": "Primary screen GU Rhodamine qHTS for Zika virus inhibitors: Unlinked NS2B-NS3 protease assay (AID 1347159); also: nearly all actives have a fitted effect of over 60% in size; also: potency is read from the fitted curve at half-maximal effect", "outline": "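In dose–response format, inhibition of unlinked protease (25 nM) was measured with 1.5 microM bis-peptide Rhodamine110 substrate. Aprotinin served as the intraplate control.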"}, "[4]": {"test_system": "Zika virus NS2B-NS3 protease (linked construct)", "test": "Primary screen NINDS Rhodamine qHTS for Zika virus inhibitors (AID 1347160); also: nearly all actives have a fitted effect of over 55% in size; also: potency is read from the fitted curve at half-maximal effect", "outline": "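Each compound, titrated, sat 15 min with 25 nM linked protease before 1.5 microM Rhodamine110 substrate went in. Fluorescence gain over the next 15 min, in pH 8.0 Tris with Tween 20, gave Hill-fitted curves.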"}},
  "note": "Inconclusive results are not listed. Entries that show only a call come without a potency. Unmarked numbers belong to inactive results. Calls of active or inactive are those of the source. Calls follow the shape of the dose curve; as a rule, active = well fitted curve in the direction sought with a large enough effect; inconclusive = small, poorly fitted or top-dose-only effect, or another doubt; inactive = no such curve, though single readings can be large; an effect the other way counts as inactive or inconclusive.",
  "data": [
    {"molecule": "COc1ccc(-c2ccn(CC[C@](C)(C(=O)NO)S(C)(=O)=O)c(=O)c2)c(F)c1", "values": [
      {"measurement": "Potency", "setting": "[1]", "value": "inactive"},
      {"measurement": "Potency", "setting": "[2]", "value": "inactive"},
      {"measurement": "Potency", "setting": "[3]", "value": "inactive"},
      {"measurement": "Potency", "setting": "[4]", "value": "inactive"}
    ]},
    {"molecule": "CN(C)CC(c1ccc(O)cc1)C1(O)CCCCC1", "note": "(stereo not drawn)", "values": [
      {"measurement": "Potency", "setting": "[1]", "value": "inactive"},
      {"measurement": "Potency", "setting": "[2]", "value": "inactive"},
      {"measurement": "Potency", "setting": "[3]", "value": "inactive"},
      {"measurement": "Potency", "setting": "[4]", "value": "inactive"}
    ]},
    {"molecule": "COC(=O)c1c(CC=C(C)C)c(OC2OC(CO)C(O)C(O)C2O)c2ccccc2c1OC1OC(CO)C(O)C(O)C1O", "note": "(stereo not drawn)", "values": [
      {"measurement": "Potency", "setting": "[1]", "value": "inactive"},
      {"measurement": "Potency", "setting": "[2]", "value": "inactive"},
      {"measurement": "Potency", "setting": "[3]", "value": "inactive"},
      {"measurement": "Potency", "setting": "[4]", "value": "inactive"}
    ]},
    {"molecule": "Cc1occc(=O)c1O[C@@H]1O[C@H](CO[C@@H]2OC[C@](O)(CO)[C@H]2O)[C@@H](O)[C@H](O)[C@H]1O", "values": [
      {"measurement": "Potency", "setting": "[1]", "value": "inactive"},
      {"measurement": "Potency", "setting": "[2]", "value": "inactive"},
      {"measurement": "Potency", "setting": "[3]", "value": "inactive"},
      {"measurement": "Potency", "setting": "[4]", "value": "inactive"}
    ]},
    {"molecule": "CC(=O)OCC1OC(O[C@H]2CC[C@@]3(C)C(CC[C@]4(C)C3CC=C3[C@@H]5CC(C)(C)CC[C@]5(C(=O)O)CC[C@]34C)[C@]2(C)CO)C(O)C(O)C1OC1OC(C)C(O)C(OC2OCC(O)C(O)C2O)C1O", "note": "(stereo partly drawn)", "values": [
      {"measurement": "outcome", "setting": "[1]", "value": "inactive [at 9.29 µM]"},
      {"measurement": "outcome", "setting": "[2]", "value": "inactive [at 9.29 µM]"},
      {"measurement": "Potency", "setting": "[3]", "value": "inactive"},
      {"measurement": "Potency", "setting": "[4]", "value": "inactive"}
    ]},
    {"molecule": "C/C=C/C=C/C=C/C(=O)N(C)C(C(=O)NC(C)C(=O)N1CCCC1C(N)=O)C(C)C", "note": "(stereo not drawn)", "values": [
      {"measurement": "Potency", "setting": "[1]", "value": "inactive"},
      {"measurement": "Potency", "setting": "[2]", "value": "inactive"},
      {"measurement": "Potency", "setting": "[3]", "value": "inactive"},
      {"measurement": "Potency", "setting": "[4]", "value": "inactive"}
    ]},
    {"molecule": "CSC(=O)OCC1=C[C@@H]2OC(=O)C3=CO[C@@H](O[C@@H]4O[C@H](CO)[C@@H](O)[C@H](O)[C@H]4O)[C@H]1[C@@H]32", "values": [
      {"measurement": "Potency", "setting": "[1]", "value": "inactive"},
      {"measurement": "Potency", "setting": "[2]", "value": "inactive"},
      {"measurement": "Potency", "setting": "[3]", "value": "inactive"},
      {"measurement": "Potency", "setting": "[4]", "value": "inactive"}
    ]},
    {"molecule": "C/C(=C\\CO)CC/C=C(\\C)C(=O)O[C@@H]1O[C@H](CO)[C@@H](O)[C@H](O)[C@H]1O", "values": [
      {"measurement": "Potency", "setting": "[1]", "value": "inactive"},
      {"measurement": "Potency", "setting": "[2]", "value": "inactive"},
      {"measurement": "Potency", "setting": "[3]", "value": "inactive"},
      {"measurement": "Potency", "setting": "[4]", "value": "inactive"}
    ]},
    {"molecule": "CC(=O)OC1CC2(C)C(CCC(C)C23Cc2c(O)cc4c(c2O3)CNC4=O)C(C)(C)C1O", "note": "(stereo not drawn)", "values": [
      {"measurement": "Potency", "setting": "[1]", "value": "inactive"},
      {"measurement": "Potency", "setting": "[2]", "value": "inactive"},
      {"measurement": "Potency", "setting": "[3]", "value": "inactive"},
      {"measurement": "Potency", "setting": "[4]", "value": "inactive"}
    ]},
    {"molecule": "O=C(O)CC1CCC(c2ccc(NC(=O)c3nnc(Nc4ccc(F)c(F)c4)o3)cc2)CC1", "note": "(stereo not drawn)", "values": [
      {"measurement": "Potency", "setting": "[1]", "value": "inactive"},
      {"measurement": "Potency", "setting": "[2]", "value": "inactive"},
      {"measurement": "Potency", "setting": "[3]", "value": "14.1 µM (active)"},
      {"measurement": "Potency", "setting": "[4]", "value": "14.1 µM (active)"}
    ]},
    {"molecule": "COc1cc(CC2COC(c3ccc(OC4OC(CO)C(O)C(O)C4O)c(OC)c3)C2CO)ccc1O", "note": "(stereo not drawn)", "values": [
      {"measurement": "Potency", "setting": "[1]", "value": "inactive"},
      {"measurement": "Potency", "setting": "[2]", "value": "inactive"},
      {"measurement": "Potency", "setting": "[3]", "value": "inactive"},
      {"measurement": "Potency", "setting": "[4]", "value": "inactive"}
    ]},
    {"molecule": "COc1ccc(O[C@@H]2O[C@H](CO)[C@@H](O)[C@H](O)[C@H]2O)cc1OC", "values": [
      {"measurement": "Potency", "setting": "[1]", "value": "inactive"},
      {"measurement": "Potency", "setting": "[2]", "value": "inactive"},
      {"measurement": "Potency", "setting": "[3]", "value": "inactive"},
      {"measurement": "Potency", "setting": "[4]", "value": "inactive"}
    ]},
    {"molecule": "C=C1C[C@H](O)[C@@H](O)[C@@]2(C)C1[C@@H](O)[C@H]1OC(=O)C3[C@@H](C)[C@@H](O)[C@H](O)C2[C@]31C", "note": "(stereo partly drawn)", "values": [
      {"measurement": "Potency", "setting": "[1]", "value": "inactive"},
      {"measurement": "Potency", "setting": "[2]", "value": "inactive"},
      {"measurement": "Potency", "setting": "[3]", "value": "inactive"},
      {"measurement": "Potency", "setting": "[4]", "value": "inactive"}
    ]},
    {"molecule": "CC1(C)C[C@H](O)C[C@@]2(C)[C@H]1[C@H](O)C=C1COC(=O)[C@@]12O", "values": [
      {"measurement": "Potency", "setting": "[1]", "value": "inactive"},
      {"measurement": "Potency", "setting": "[2]", "value": "inactive"},
      {"measurement": "Potency", "setting": "[3]", "value": "inactive"},
      {"measurement": "Potency", "setting": "[4]", "value": "inactive"}
    ]},
    {"molecule": "COC(=O)C1=COC(OC2OC(CO)C(O)C(O)C2O)C2C(COC(=O)/C=C/c3ccc(O)cc3)C(O)C(O)C12", "note": "(stereo not drawn)", "values": [
      {"measurement": "Potency", "setting": "[1]", "value": "inactive"},
      {"measurement": "Potency", "setting": "[2]", "value": "inactive"},
      {"measurement": "Potency", "setting": "[3]", "value": "inactive"},
      {"measurement": "Potency", "setting": "[4]", "value": "inactive"}
    ]},
    {"molecule": "C=C[C@@]1(C)CCC2=C([C@H]1OC(C)=O)[C@H](OC(C)=O)CC1[C@](C)(C(=O)OC)CC[C@H](OC(C)=O)[C@]21C", "note": "(stereo partly drawn)", "values": [
      {"measurement": "Potency", "setting": "[1]", "value": "inactive"},
      {"measurement": "Potency", "setting": "[2]", "value": "inactive"},
      {"measurement": "Potency", "setting": "[3]", "value": "inactive"},
      {"measurement": "Potency", "setting": "[4]", "value": "inactive"}
    ]},
    {"molecule": "COCCCc1sc(-c2ccccc2)nc1C(=O)Nc1ccccc1-c1nc2cc(CN3CCCC3)cnc2s1", "values": [
      {"measurement": "Potency", "setting": "[1]", "value": "inactive"},
      {"measurement": "Potency", "setting": "[2]", "value": "inactive"},
      {"measurement": "Potency", "setting": "[3]", "value": "inactive"},
      {"measurement": "Potency", "setting": "[4]", "value": "inactive"}
    ]},
    {"molecule": "Nc1ncnc2c1C(=O)N(c1ccc(C3CCC(CC(=O)O)CC3)cc1)CCO2", "note": "(stereo not drawn)", "values": [
      {"measurement": "Potency", "setting": "[1]", "value": "inactive"},
      {"measurement": "Potency", "setting": "[2]", "value": "inactive"},
      {"measurement": "Potency", "setting": "[3]", "value": "inactive"},
      {"measurement": "Potency", "setting": "[4]", "value": "inactive"}
    ]},
    {"molecule": "CC1CCCCCCCc2cc(O)cc(O)c2C(=O)O1", "note": "(stereo not drawn)", "values": [
      {"measurement": "Potency", "setting": "[1]", "value": "inactive"},
      {"measurement": "Potency", "setting": "[2]", "value": "inactive"},
      {"measurement": "Potency", "setting": "[3]", "value": "39.8 µM (active)"},
      {"measurement": "Potency", "setting": "[4]", "value": "15.8 µM (active)"}
    ]},
    {"molecule": "CC1=CC(=O)C2C(C)(C)CCC[C@]2(C)[C@H]1CC[C@H](C)CC(=O)O", "note": "(stereo partly drawn)", "values": [
      {"measurement": "Potency", "setting": "[1]", "value": "inactive"},
      {"measurement": "Potency", "setting": "[2]", "value": "inactive"},
      {"measurement": "Potency", "setting": "[3]", "value": "inactive"},
      {"measurement": "Potency", "setting": "[4]", "value": "inactive"}
    ]},
    {"molecule": "CC1=C[C@H](O)[C@H]2C(C)(C)CCC[C@]2(C)[C@@]1(O)CO", "values": [
      {"measurement": "Potency", "setting": "[1]", "value": "inactive"},
      {"measurement": "Potency", "setting": "[2]", "value": "inactive"},
      {"measurement": "Potency", "setting": "[3]", "value": "inactive"},
      {"measurement": "Potency", "setting": "[4]", "value": "inactive"}
    ]},
    {"molecule": "C[C@@H]1O[C@@H](O[C@H]2[C@H](OC(=O)[C@]34CCC(C)(C)C[C@H]3C3=CCC5[C@@]6(C)C[C@@H](O)[C@@H](O[C@@H]7O[C@H](CO)[C@@H](O)[C@H](O)[C@H]7O)[C@@](C)(CO)C6[C@H](O)C[C@@]5(C)[C@]3(C)CC4)OC[C@H](O)[C@@H]2O)[C@H](O)[C@H](O[C@@H]2OC[C@](O)(CO)[C@H]2O)[C@H]1O[C@@H]1OC[C@@H](O)[C@H](O[C@H]2O[C@H](C)[C@@H](O)[C@H](O)[C@@H]2O)[C@H]1O", "note": "(stereo partly drawn)", "values": [
      {"measurement": "outcome", "setting": "[1]", "value": "inactive [at 9.29 µM]"},
      {"measurement": "activity change, negative = cytotoxicity", "setting": "[2]", "value": "2.77% [at 9.29 µM]"},
      {"measurement": "activity change, negative = inhibition", "setting": "[3]", "value": "9.3% [at 19.1 µM]"},
      {"measurement": "Potency", "setting": "[4]", "value": "inactive"}
    ]}
  ]
}
